# Experiments:
# Test in all cases: DAPPL (digital affinity profiling via proximity ligation, sequencing); 10 mM Tris-HCl pH 7.5, 50 mM NaCl, 1 mM DTT, 4% glycerol, room temperature, 30 min; GST-TFs on glutathione beads, 16-mer random dsDNA library, 0.1% formaldehyde crosslink after washing; high values mean tight binding
# Conditions in all cases: protein: recombinant; tags: N-terminal GST; dsDNA, one strand shown
# [1] = target: T1, ELK1 (Homo sapiens, UniProt P19419 1-428)
# T1 sequence: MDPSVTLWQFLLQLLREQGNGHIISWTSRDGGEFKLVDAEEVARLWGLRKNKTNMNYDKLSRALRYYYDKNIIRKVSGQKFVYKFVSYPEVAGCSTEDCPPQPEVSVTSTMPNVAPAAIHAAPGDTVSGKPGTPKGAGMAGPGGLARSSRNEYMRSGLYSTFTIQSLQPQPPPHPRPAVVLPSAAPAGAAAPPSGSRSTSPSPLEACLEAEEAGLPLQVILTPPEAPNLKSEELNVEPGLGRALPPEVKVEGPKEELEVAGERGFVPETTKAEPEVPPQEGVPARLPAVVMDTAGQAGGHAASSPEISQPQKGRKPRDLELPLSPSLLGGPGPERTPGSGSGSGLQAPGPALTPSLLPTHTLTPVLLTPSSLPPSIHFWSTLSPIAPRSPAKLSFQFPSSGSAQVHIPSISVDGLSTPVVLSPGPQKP
# Summary of the method: (§1)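 Beads coated with glutathione captured GST-fused human transcription factors that had been expressed in yeast, and the factors were then given DNA barcodes and pooled with a tag-only sample. The pools were incubated with 200 nmole of a random double-stranded 16-mer DNA library in Tris/NaCl/DTT/glycerol buffer for 30 min at room temperature, washed, crosslinked with 0.1% formaldehyde and proximity-ligated with BsaI/T4 ligase at 37 °C for 1 h. PCR amplification and Illumina NextSeq500 sequencing came last. Binding signal is each hexamer's read frequency for a factor divided by its frequency for the tag-only sample.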
# [2] = target: T2, GABPA (Homo sapiens, UniProt Q06546 1-454)
# T2 sequence: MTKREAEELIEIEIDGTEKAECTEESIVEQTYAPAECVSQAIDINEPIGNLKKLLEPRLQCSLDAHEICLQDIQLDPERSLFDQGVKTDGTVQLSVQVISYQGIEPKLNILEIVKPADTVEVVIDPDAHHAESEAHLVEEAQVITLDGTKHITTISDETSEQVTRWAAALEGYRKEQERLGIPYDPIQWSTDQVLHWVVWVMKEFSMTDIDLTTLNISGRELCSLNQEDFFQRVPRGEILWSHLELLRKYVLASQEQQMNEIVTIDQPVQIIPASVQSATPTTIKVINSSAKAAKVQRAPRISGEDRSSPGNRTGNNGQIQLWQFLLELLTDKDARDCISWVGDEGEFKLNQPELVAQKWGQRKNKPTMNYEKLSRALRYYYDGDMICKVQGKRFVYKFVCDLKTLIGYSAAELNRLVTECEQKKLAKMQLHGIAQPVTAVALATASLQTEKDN
# Summary of the method: as §1
# [3] = target: T3, ERG (Homo sapiens, UniProt P11308 1-479)
# T3 sequence: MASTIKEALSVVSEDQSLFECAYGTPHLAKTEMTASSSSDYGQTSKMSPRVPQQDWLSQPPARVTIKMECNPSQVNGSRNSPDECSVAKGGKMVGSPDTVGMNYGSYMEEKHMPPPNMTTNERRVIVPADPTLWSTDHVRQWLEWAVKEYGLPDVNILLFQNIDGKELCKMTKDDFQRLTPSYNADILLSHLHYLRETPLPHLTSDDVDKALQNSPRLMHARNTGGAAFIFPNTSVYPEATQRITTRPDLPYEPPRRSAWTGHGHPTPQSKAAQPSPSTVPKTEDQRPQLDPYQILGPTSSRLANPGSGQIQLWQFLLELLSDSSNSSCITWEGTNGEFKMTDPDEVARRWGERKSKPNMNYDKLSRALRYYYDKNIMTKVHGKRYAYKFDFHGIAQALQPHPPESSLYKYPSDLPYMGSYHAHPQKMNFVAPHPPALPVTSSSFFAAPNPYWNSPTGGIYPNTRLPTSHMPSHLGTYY
# Summary of the method: as §1
# [4] = target: ELF1 (Homo sapiens, UniProt P32519 1-619)
# Sequence of ELF1 (P32519 whole entry): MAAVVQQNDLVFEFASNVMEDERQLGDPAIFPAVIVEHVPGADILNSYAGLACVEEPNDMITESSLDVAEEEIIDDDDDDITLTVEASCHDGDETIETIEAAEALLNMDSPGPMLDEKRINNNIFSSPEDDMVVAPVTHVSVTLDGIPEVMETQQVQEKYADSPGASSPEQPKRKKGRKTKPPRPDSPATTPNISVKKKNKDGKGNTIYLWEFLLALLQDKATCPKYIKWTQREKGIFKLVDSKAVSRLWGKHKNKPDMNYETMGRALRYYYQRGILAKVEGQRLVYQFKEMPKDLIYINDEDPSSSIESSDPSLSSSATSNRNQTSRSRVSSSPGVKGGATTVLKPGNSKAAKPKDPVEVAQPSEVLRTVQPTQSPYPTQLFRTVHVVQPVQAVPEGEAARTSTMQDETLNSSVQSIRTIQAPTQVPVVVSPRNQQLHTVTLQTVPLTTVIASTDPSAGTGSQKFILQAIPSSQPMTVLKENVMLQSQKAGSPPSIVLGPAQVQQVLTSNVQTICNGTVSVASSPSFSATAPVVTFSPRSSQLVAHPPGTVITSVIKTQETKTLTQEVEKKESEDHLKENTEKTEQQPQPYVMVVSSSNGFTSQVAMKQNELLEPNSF
# Summary of the method: as §1
# [5] = target: T4, EHF (Homo sapiens, UniProt Q9NZC4 1-300)
# T4 sequence: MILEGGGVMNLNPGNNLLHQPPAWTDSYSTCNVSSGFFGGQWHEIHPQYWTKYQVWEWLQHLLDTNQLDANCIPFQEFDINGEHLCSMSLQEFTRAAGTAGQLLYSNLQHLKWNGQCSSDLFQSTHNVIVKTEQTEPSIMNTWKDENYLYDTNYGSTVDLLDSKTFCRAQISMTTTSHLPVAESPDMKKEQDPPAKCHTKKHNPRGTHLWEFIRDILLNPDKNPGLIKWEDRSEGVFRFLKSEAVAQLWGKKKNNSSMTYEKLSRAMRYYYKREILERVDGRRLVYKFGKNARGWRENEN
# Summary of the method: as §1
# [6] = target: SPIB (Homo sapiens, UniProt Q01892 1-262)
# Sequence of SPIB (Q01892 whole entry): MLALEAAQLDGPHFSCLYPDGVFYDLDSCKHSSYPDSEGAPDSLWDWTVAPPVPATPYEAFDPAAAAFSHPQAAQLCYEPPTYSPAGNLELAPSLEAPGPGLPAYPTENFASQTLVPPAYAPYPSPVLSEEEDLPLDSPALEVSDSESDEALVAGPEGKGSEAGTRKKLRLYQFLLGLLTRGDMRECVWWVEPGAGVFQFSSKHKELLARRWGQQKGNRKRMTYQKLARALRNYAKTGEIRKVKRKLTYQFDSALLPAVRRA
# Summary of the method: as §1
# [7] = target: T5, ELK3 (Homo sapiens, UniProt P41970 1-407)
# T5 sequence: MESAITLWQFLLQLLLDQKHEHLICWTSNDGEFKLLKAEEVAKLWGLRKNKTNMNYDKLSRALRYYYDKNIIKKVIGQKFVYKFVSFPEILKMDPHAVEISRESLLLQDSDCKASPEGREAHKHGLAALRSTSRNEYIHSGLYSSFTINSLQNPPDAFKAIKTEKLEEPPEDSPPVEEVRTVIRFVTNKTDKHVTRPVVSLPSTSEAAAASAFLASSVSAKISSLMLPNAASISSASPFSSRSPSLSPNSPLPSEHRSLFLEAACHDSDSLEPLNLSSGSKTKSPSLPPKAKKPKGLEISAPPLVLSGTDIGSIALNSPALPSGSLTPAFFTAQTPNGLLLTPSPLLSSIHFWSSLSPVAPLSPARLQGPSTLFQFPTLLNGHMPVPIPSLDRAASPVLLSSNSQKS
# Summary of the method: as §1
# [8] = target: ETV5 (Homo sapiens, UniProt P41161 1-510)
# Sequence of ETV5 (P41161 whole entry): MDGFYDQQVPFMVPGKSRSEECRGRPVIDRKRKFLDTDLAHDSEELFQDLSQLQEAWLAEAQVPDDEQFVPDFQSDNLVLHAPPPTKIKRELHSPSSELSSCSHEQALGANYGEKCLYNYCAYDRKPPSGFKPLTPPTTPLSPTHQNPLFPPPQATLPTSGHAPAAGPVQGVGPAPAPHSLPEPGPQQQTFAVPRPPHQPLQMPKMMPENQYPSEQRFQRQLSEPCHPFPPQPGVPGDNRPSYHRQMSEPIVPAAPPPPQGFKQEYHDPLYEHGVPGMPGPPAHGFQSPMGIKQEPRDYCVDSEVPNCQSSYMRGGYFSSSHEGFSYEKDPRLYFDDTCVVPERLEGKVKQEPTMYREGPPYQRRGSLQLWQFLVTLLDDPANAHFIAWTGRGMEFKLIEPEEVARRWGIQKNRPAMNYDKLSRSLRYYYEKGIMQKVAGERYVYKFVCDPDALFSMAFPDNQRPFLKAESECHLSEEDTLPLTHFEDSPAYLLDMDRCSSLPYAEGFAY
# Summary of the method: as §1
# [9] = target: T6, SPIC (Homo sapiens, UniProt Q8N5J4 1-248)
# T6 sequence: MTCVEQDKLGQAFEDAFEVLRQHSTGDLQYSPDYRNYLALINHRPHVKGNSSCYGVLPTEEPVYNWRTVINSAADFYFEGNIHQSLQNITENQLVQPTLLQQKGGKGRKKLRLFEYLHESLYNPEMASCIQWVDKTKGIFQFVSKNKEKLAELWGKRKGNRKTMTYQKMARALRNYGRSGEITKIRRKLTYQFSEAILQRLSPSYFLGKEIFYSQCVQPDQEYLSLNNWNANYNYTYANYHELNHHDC
# Summary of the method: as §1
# [10] = target: ELF4 (Homo sapiens, UniProt Q99607 1-663)
# Sequence of ELF4 (Q99607 whole entry): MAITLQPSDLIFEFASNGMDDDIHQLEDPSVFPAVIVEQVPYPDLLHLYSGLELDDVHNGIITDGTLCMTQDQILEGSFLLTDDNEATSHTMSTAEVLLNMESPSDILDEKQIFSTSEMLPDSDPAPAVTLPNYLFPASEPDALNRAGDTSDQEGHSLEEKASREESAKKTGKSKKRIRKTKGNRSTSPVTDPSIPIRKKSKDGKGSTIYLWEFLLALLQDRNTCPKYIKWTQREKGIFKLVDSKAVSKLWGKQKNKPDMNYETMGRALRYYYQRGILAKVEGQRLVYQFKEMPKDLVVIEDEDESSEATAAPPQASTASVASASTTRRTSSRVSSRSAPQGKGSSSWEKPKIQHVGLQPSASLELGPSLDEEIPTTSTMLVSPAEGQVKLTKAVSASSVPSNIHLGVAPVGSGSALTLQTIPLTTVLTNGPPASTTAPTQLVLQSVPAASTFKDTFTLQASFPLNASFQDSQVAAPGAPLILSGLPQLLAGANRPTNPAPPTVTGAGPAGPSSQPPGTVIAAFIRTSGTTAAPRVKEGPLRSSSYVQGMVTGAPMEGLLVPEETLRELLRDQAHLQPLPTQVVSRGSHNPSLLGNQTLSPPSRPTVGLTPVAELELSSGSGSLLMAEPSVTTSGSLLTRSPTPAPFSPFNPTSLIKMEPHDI
# Summary of the method: as §1
sequence,measurement,setting,value
CAAACA,binding signal,[1],"1.15 fold enrichment (6-mer frequency, TF over GST control)"
same,binding signal,[2],"1.18 fold enrichment (6-mer frequency, TF over GST control)"
same,binding signal,[3],"1.18 fold enrichment (6-mer frequency, TF over GST control)"
same,binding signal,[4],"1.08 fold enrichment (6-mer frequency, TF over GST control)"
same,binding signal,[5],"1.09 fold enrichment (6-mer frequency, TF over GST control)"
same,binding signal,[6],"1.13 fold enrichment (6-mer frequency, TF over GST control)"
same,binding signal,[7],"1.17 fold enrichment (6-mer frequency, TF over GST control)"
same,binding signal,[8],"1.13 fold enrichment (6-mer frequency, TF over GST control)"
same,binding signal,[9],"1.14 fold enrichment (6-mer frequency, TF over GST control)"
same,binding signal,[10],"1.14 fold enrichment (6-mer frequency, TF over GST control)"
